Measurements taken from PubChem BioAssay (NCATS).
Where “and” joins values, the source holds several entries; their conditions need not be identical. Identical values can stand only once. Results filed as inconclusive are left out. A number with no mark means an inactive call. Calls of active or inactive are those of the source. Unless noted, the call rests on the fitted dose curve; in most records, active means well fitted curve in the direction sought with a large enough effect in the repeat runs; inconclusive means weak or mixed curves; inactive means no such curve, though single readings can be large; an effect the other way counts as inactive or inconclusive. *1 amine or outer side, *2 acyl side, *3 side chain or, on linkers, in order; H or OH if unused. Where a SMILES comes first, the peptide text is derived from it. Bridges are numbered along the chain shown (N, C = ends). Roman numbers before positions name the chains, in order. [ ]: non-standard residue; d: D form. ξ: configuration not given here. Actinocin(9to1) = Cc1c2oc3c(C)ccc(C(=O)[*:1])c3nc-2c(C(=O)[*:2])c(N)c1=O; ξNMeV = CNC(C(=O)O)C(C)C; ξV = CC(C)C(N)C(=O)O; Sar = CNCC(=O)O

experiment: qHTS assay for small molecule agonists of the antioxidant response element (ARE) signaling pathway measured by Nrf2-dependant transcriptional activity (AID 720636); settings: ARE-luc HepG2, Nrf2 luciferase reporter, 16 h; series mostly up to 92.4 µM; activation: at the top concentration;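 further: HepG2 cells with an ARE-driven luciferase reporter; % of control where 0% means no effect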
How it was run: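 We exposed ARE-luc HepG2 cells, seeded in assay medium with 1% dialyzed FBS and allowed 6 hr to adhere, to test compounds overnight (16 hr, 37 C) before measuring luciferase with ONE-Glo.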

SMILES	outcome	activation [%]
CC(O)CO (configuration not stated)	inactive	
O=S(=O)(O)O	inactive	
CC1=CCC(C(C)(C)O)CC1 (configuration not stated)		-0.067
CC(C)=O		-2.41
O=C(O)CCC(=O)C(=O)O		-1.57
CC1=C2[C@@H]([C@H](C)CC[C@H]2/C=C(\C)C(=O)O)[C@H](O)C1		-0.751
CCCCC(CC)COC(=O)CC(C(=O)OCC(CC)CCCC)S(=O)(=O)O (configuration not stated)		-5.01
CCCCCCCC/C=C\CCCCCCCC(=O)O	inactive	
CCOC(C)=O		-1.65
O=CCCCC=O		1.52
Nc1ccn([C@H]2CS[C@@H](CO)O2)c(=O)n1		-0.914
O=C(O)CN(CCN(CC(=O)O)CC(=O)O)CC(=O)O	inactive	
CC1(C)C(C=C(Cl)Cl)C1C(=O)OCc1cccc(Oc2ccccc2)c1 (configuration not stated)	inactive	
CCCCCCCC(=O)O	inactive	
CCCCC/C=C\C/C=C\CCCCCCCC(=O)O	inactive	
IC(I)I	inactive	
Cc1ccccc1	inactive	
C[C@H]1C[C@H]2[C@@H]3CCC4=CC(=O)C=C[C@]4(C)[C@@]3(F)[C@@H](O)C[C@]2(C)[C@@]1(O)C(=O)CO		-0.0549

experiment: qHTS assay for small molecule antagonists of the retinoid-related orphan receptor gamma (ROR-gamma) signaling pathway - cell viability counter screen (AID 720652); settings: RORgamma reporter cell line viability counter screen; series mostly up to 92.2 µM; activity change, negative = cytotoxicity: at the top concentration;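 further: CHO reporter cells with doxycycline-induced ROR-gamma expression; compound exposure lasted 16 hr before ATP read; on the % scale 0 is the no-effect control and ±100 the full control effect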
How it was run: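 CHO RORE-LUC/TET-ROR line, 1,000 cells/well, 37 C 5% CO2 5 hr; cpd or DMSO + doxycycline induction, 16 hr. CellTiter-Glo, 30 min RT, luminescence = ATP content.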

SMILES	outcome	activity change, negative = cytotoxicity [%]
CC(O)CO (configuration not stated)	inactive	
O=S(=O)(O)O		6.02
CC(C)=O		3.31
O=C(O)CCC(=O)C(=O)O		-6.25
CCOc1ccc2c(c1)C(C)=CC(C)(C)N2		-0.165
CC1=C2[C@@H]([C@H](C)CC[C@H]2/C=C(\C)C(=O)O)[C@H](O)C1		3.33
CCCCCCCC/C=C\CCCCCCCC(=O)O		-11.8
CCOC(C)=O		5.94
Nc1ccn([C@H]2CS[C@@H](CO)O2)c(=O)n1		18.6
CCCCCCCC(=O)O	inactive	
CCCCC/C=C\C/C=C\CCCCCCCC(=O)O		6.98
IC(I)I		3.77
Cc1ccccc1	inactive	

experiment: qHTS assay for small molecule agonists of the antioxidant response element (ARE) signaling pathway measured by Nrf2-dependant transcriptional activity - cell viability counter screen (AID 720653); settings: ARE-bla HepG2 viability, CellTiter-Glo ATP luminescence, 16 h; hits give low values; further: on the % scale 0 is the no-effect control and ±100 the full control effect
How it was run: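 Cytotoxicity counter screen: intracellular ATP quantified by CellTiter-Glo luminescence in the same ARE-bla HepG2 plates, after 16 h compound exposure and a 2 h beta-lactamase substrate step.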

SMILES	max response
CC(O)CO (configuration not stated)	-5.98% and -4.66%
O=S(=O)(O)O	-6.94% and 4.69%
CC1=CCC(C(C)(C)O)CC1 (configuration not stated)	3.37%
CC1=C(/C=C/C(C)=C/C=C/C(C)=C/CO)C(C)(C)CCC1	-15.5% and 5.78%
CC(C)=O	-3.47%
O=C(O)CCC(=O)C(=O)O	-1.5%
CCOc1ccc2c(c1)C(C)=CC(C)(C)N2	-1.53% and -25.3%
CC1=C2[C@@H]([C@H](C)CC[C@H]2/C=C(\C)C(=O)O)[C@H](O)C1	-8.96%
CCCCC(CC)COC(=O)CC(C(=O)OCC(CC)CCCC)S(=O)(=O)O (configuration not stated)	-6.73%
CCCCCCCC/C=C\CCCCCCCC(=O)O	-10.5% and 3.78%
CCOC(C)=O	1.62%
CC(C)(C)NC(=O)[C@@H]1C[C@@H]2CCCC[C@@H]2CN1C[C@@H](O)[C@H](Cc1ccccc1)NC(=O)[C@H](CC(N)=O)NC(=O)c1ccc2ccccc2n1	-9.17%
O=CCCCC=O	-17.7%
Nc1ccn([C@H]2CS[C@@H](CO)O2)c(=O)n1	4.54%
O=C(O)CN(CCN(CC(=O)O)CC(=O)O)CC(=O)O	14.1% and -8.31%
CC1(C)C(C=C(Cl)Cl)C1C(=O)OCc1cccc(Oc2ccccc2)c1 (configuration not stated)	-3.1% [middle of 4 runs]
CCCCCCCC(=O)O	3.78% and 1.59%
CCCCC/C=C\C/C=C\CCCCCCCC(=O)O	-8.45% and -16.5%
IC(I)I	1.96% and -3.08%
Cc1ccccc1	6.91% and 8.68%
C[C@H]1C[C@H]2[C@@H]3CCC4=CC(=O)C=C[C@]4(C)[C@@]3(F)[C@@H](O)C[C@]2(C)[C@@]1(O)C(=O)CO	-19.2%

experiment: qHTS Assay for Identifying Gametocytocidal Compounds (AID 743244; active means well fitted curve in the direction sought with a large enough effect; an effect the other way counts as inactive or inconclusive; further: potency means the concentration at half of the fitted maximal effect;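 on max response: on the % scale 0 is the no-effect control and ±100 the full control effect; actives lower the fluorescent signal which means gametocytes are killed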); settings: P. falciparum 3D7 stage III-V gametocytes, alamarBlue, 72 h; max response: hits give low values
How it was run: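 Stage III-V P. falciparum 3D7 gametocytes, 20,000 per well, were exposed to compounds for 72 h at 37C, 5% CO2. AlamarBlue was then added for 24 h and viability was read as fluorescence at Ex 525/Em 598 nm.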

SMILES	max response	Potency
CC(O)CO (configuration not stated)	5.22%	
O=S(=O)(O)O	-4.98%	
NC(=O)Nc1cc(-c2ccc(CN3CCOCC3)c(F)c2)sc1C(=O)N[C@H]1CCCNC1		18.7 µM (active)
CC1=CCC(C(C)(C)O)CC1 (configuration not stated)	-0.0478%	
CC1=C(/C=C/C(C)=C/C=C/C(C)=C/CO)C(C)(C)CCC1	11.8%	
CC(C)=O	-8.02%	
O=C(O)CCC(=O)C(=O)O	11.5%	
CCCCC(CC)COC(=O)CC(C(=O)OCC(CC)CCCC)S(=O)(=O)O (configuration not stated)	-7.18% and 8.87%	
CCCCCCCC/C=C\CCCCCCCC(=O)O	5.58%	
CCC1(Cc2ccc(N)cc2)CCC(=O)NC1=O (configuration not stated)	9.55%	
CCOC(C)=O	12.9%	
CC(NC(=O)Cc1cc(F)cc(F)c1)C(=O)NC(C(=O)OC(C)(C)C)c1ccccc1 (configuration not stated)	8.47%	
CC(C)(C)NC(=O)[C@@H]1C[C@@H]2CCCC[C@@H]2CN1C[C@@H](O)[C@H](Cc1ccccc1)NC(=O)[C@H](CC(N)=O)NC(=O)c1ccc2ccccc2n1		10 µM (active)
Cc1c2oc3c(C)ccc(C(=O)N[C@@H]4C(=O)NC(C(C)C)C(=O)N5CCC[C@H]5C(=O)N(C)CC(=O)N(C)C(C(C)C)C(=O)O[C@@H]4C)c3nc-2c(C(=O)N[C@@H]2C(=O)NC(C(C)C)C(=O)N3CCC[C@H]3C(=O)N(C)CC(=O)N(C)C(C(C)C)C(=O)O[C@@H]2C)c(N)c1=O (some centres not stated) (I: T[ξV]P[Sar][ξNMeV] / II: T[ξV]P[Sar][ξNMeV]; ester I:1-I:C, II:1-II:C; linker I:N-II:N via Actinocin(9to1))		0.0132 µM (active)
O=CCCCC=O	-1.12%	
Nc1ccn([C@H]2CS[C@@H](CO)O2)c(=O)n1	6.99% and 7.67%	
CCC1(O)CC2CN(CCc3c([nH]c4ccccc34)[C@@](C(=O)OC)(c3cc4c(cc3OC)N(C=O)[C@H]3[C@](O)(C(=O)OC)[C@H](OC(C)=O)[C@]5(CC)C=CCN6CC[C@]43[C@@H]65)C2)C1 (some centres not stated)	-18.4%	
O=c1cc(C2=CC=CC3Sc4ccccc4SC23)oc(N2CCOCC2)c1 (configuration not stated)	-19.3%	
C[C@@H]1CCN(C(=O)CC#N)C[C@@H]1N(C)c1ncnc2[nH]ccc12	9.63%	
Cc1nnc(C(C)C)n1C1CC2CCC(C1)N2CC[C@H](NC(=O)C1CCC(F)(F)CC1)c1ccccc1 (some centres not stated)	3.23%	
CC1(C)C(C=C(Cl)Cl)C1C(=O)OCc1cccc(Oc2ccccc2)c1 (configuration not stated)	-8.09%	
CNC1CCN(C(Cc2cccc(-c3ccncc3)c2)C(=O)c2sc3c(F)ccc(F)c3c2Cl)CC1 (configuration not stated)		9.35 µM (active)
CCCCCCCC(=O)O	10%	
O=C(O)CC/C=C\CC[C@H]1[C@@H](N2CCCCC2)[C@@H](O)C[C@@H]1OCc1ccc(-c2ccccc2)cc1	3.93%	
CCCCC/C=C\C/C=C\CCCCCCCC(=O)O	0.52%	
IC(I)I	8.07%	
CCCCCCCCCCCCCCCCCCOP(=O)([O-])OC1CC[N+](C)(C)CC1	13.1%	
COC(=O)C1=C(C)NC(C)=C(C(=O)OCCCN2CCC(c3ccccc3)(c3ccccc3)CC2)[C@H]1c1cccc([N+](=O)[O-])c1		14.8 µM (active)
Cc1ccccc1	2.65%	
C[C@H]1C[C@H]2[C@@H]3CCC4=CC(=O)C=C[C@]4(C)[C@@]3(F)[C@@H](O)C[C@]2(C)[C@@]1(O)C(=O)CO	-4.91%	
